# Laboratory results published in the supplement of paper PMC12340641.
# What was measured:
# [1] = biological target: IKZF1 (dCK*-IKZF1 fusion in HEK293FT) (UniProt Q13422); assay: inhibition of IKZF1 HTRF signal (DMSO = 0%, pomalidomide 10 uM = 100%); higher = lower IKZF1 protein level; settings: compound concentration: 5 uM, overnight (~20 h)
# Summary of the method: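 After overnight treatment at 37 °C with 5 μM compound in single wells, HEK293FT cells (2000/well, 384-well) stably expressing an IKZF1 fusion were lysed for 30 min at room temperature. A commercial HTRF total-IKZF1 antibody kit was incubated with the lysate overnight, and the time-resolved FRET ratio at 665/620 nm was corrected for background. Data are given as percent inhibition of IKZF1 signal relative, on each plate, to vehicle and a reference degrader, set at 0% and 100% respectively.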
# [2] = system: HEK293FT dCK*-only; assay: relative growth in counter assay (no AraC = 100%, AraC + DMSO = 0%); higher = more growth rescue independent of IKZF1; settings: compound concentration: 5 uM; AraC concentration: 0.3 uM; overnight pretreatment + 4 days AraC
# Summary of the method: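 Counter assay in HEK293FT cells expressing dCK* alone (300/well, 384-well). Cells received 5 μM compound 2 h after seeding, then after overnight at 37 °C a nucleoside suicide substrate at 0.3 μM plus medium for 4 days. On day 5, Hoechst 33342-stained nuclei were counted by imaging. Relative growth was normalised per plate to wells without suicide substrate (100%) and substrate plus vehicle (0%).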
# [3] = system: HEK293FT dCK*-IKZF1; assay: relative growth recovery (pomalidomide 10 uM = 100%, DMSO = 0%); higher = more growth rescue (IKZF1 fusion degradation); settings: compound concentration: 5 uM; AraC concentration: 0.3 uM; overnight pretreatment + 4 days AraC
# Summary of the method: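 HEK293FT cells stably expressing a dCK*-IKZF1 fusion (300/well, 384-well) received 5 μM compound 2 h after seeding. After overnight at 37 °C they received a nucleoside suicide substrate at 0.3 μM plus medium for 4 days. On day 5, Hoechst 33342-stained nuclei were counted by whole-well imaging. Growth recovery was normalised per plate to a reference degrader (100%) and vehicle (0%); values are means of duplicates run on different days.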
# IKZF1 (dCK*-IKZF1 fusion in HEK293FT), sequence (Q13422 whole entry, looked up, the tested form may be a part): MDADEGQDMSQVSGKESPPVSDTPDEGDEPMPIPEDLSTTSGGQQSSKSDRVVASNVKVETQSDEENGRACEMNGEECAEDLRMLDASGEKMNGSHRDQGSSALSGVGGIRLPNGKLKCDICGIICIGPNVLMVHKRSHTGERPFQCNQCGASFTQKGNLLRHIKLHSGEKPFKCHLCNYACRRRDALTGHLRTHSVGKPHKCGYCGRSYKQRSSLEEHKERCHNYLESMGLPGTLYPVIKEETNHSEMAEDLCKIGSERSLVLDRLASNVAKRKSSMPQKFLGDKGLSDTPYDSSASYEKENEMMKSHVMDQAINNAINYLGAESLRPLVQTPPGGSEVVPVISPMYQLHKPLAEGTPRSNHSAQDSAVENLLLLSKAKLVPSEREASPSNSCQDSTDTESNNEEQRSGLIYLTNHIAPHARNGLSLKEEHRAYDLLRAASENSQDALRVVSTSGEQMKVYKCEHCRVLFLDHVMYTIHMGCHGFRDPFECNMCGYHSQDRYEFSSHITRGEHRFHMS
SMILES,inhibition of IKZF1 HTRF signal [1] [%],relative growth in counter assay [2] [%],relative growth recovery [3] [%]
CN1CCC(=C2c3ccccc3Sc3ccccc32)CC1,-29.9,-4.99,-1.33
Cc1cc(C)nc(NS(=O)(=O)c2ccc(N)cc2)n1,-24.1,2.2,-1.69
Nc1ncc(Cc2ccc(Br)cc2)s1,-28.6,-1.27,-1.02
Cc1ccccc1/N=N/c1ccc(NC(=O)c2ccnn2C)c(C)c1,-27,-9.17,-0.005
O=c1[nH]nc(Sc2ncc([N+](=O)[O-])s2)n1-c1ccc2c(c1)OCCO2,-27.9,-34.9,-12.8
CC[C@@]1(O)C(=O)OCc2c1cc1n(c2=O)Cc2c-1nc1cc(F)c(C)c3c1c2[C@@H](N)CC3.CS(=O)(=O)O [Exatecan Mesylate],-4.98,-35.8,-15.4
CN(C)CCOC1=Cc2ccccc2Sc2ccc(Cl)cc21 [zotepine],-37.7,2.78,-1.67
CC[C@H](CO)Nc1nc(NCc2ccc(-c3ccccn3)cc2)c2ncn(C(C)C)c2n1,8.26,-34.5,-12.2
C1CCC(N/C(=N/C23CC4CC(CC(C4)C2)C3)N2CCOCC2)CC1,-35.4,13,1.62
Nc1ncn([C@@H]2O[C@H](CO)C(O)C2O)c(=O)n1 (stereo not given in full) [Azacitidine],-5.73,4.37,-3.45
